Test results as given in PubChem BioAssay (NCATS).
Inconclusive results are not listed. Calls of active or inactive are those of the source. Unless noted, calls follow the shape of the dose curve; as a rule, active = well fitted curve in the direction sought with a large enough effect; inconclusive = small, poorly fitted or top-dose-only effect, or another doubt; inactive = no such curve, though single readings can be large; an effect the other way counts as inactive or inconclusive.

Key:
[1] = biological target: Ubiquitin carboxyl-terminal hydrolase 1 (Homo sapiens) (UniProt O94782); assay: Inhibitors of USP1/UAF1: Pilot qHTS (AID 504865); also: nearly all actives have a fitted effect of over 35% in size; also: potency is read from the fitted curve at half-maximal effect
Procedure, shortened: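 Kinetic fluorescence assay: 1nM USP1/UAF1, 15 min compound preincubation, then 150nM Ub-Rho; 480/540 nm.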

ATS189 = assay: qHTS profiling for inhibitors of Plasmodium falciparum proliferation (AID 504749); also: nearly all actives have a fitted effect of over 60% in size; also: potency is read from the fitted curve at half-maximal effect; settings: P. falciparum in erythrocytes, SYBR Green DNA, 72 h; series mostly up to 28.7 µM
Procedure, shortened: (§1)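 P. falciparum-infected erythrocytes (0.3% parasitemia, 2.5% hematocrit) incubated with compound 72 h at 37 C, 5% CO2. Parasite DNA detected by SYBR Green after lysis, overnight at room temperature; normalised to 0.29 uM artemisinin and DMSO.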

ATS95 = assay: as above; settings: P. falciparum in erythrocytes, SYBR Green DNA, 72 h; series mostly up to 28.7 µM
Procedure, shortened: as §1

C2A = assay: as above; settings: P. falciparum in erythrocytes, SYBR Green DNA, 72 h; series mostly up to 28.7 µM
Procedure, shortened: as §1

CP191 = assay: as above; settings: P. falciparum in erythrocytes, SYBR Green DNA, 72 h; series mostly up to 28.7 µM
Procedure, shortened: as §1

CP250 = assay: as above; settings: P. falciparum in erythrocytes, SYBR Green DNA, 72 h; series mostly up to 28.7 µM
Procedure, shortened: as §1

P93_24 = assay: as above; settings: P. falciparum in erythrocytes, SYBR Green DNA, 72 h; series mostly up to 28.7 µM
Procedure, shortened: as §1

P94_40 = assay: as above; settings: P. falciparum in erythrocytes, SYBR Green DNA, 72 h; series mostly up to 28.7 µM
Procedure, shortened: as §1

TAB165 = assay: as above; settings: P. falciparum in erythrocytes, SYBR Green DNA, 72 h; series mostly up to 28.7 µM
Procedure, shortened: as §1

[2] = biological target: Mitogen-activated protein kinase 10 (Mus musculus) (UniProt Q61831); assay: JNK3 AlphaScreen Assay (AID 530; active = well fitted curve in either direction with a large enough effect, not every such curve was filed as active;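 also: kinase came from lysate of stimulated human HepG2 cells; signal reports phosphorylation of biotinylated GST-cJun 1-79 at Ser73 with 10 µM ATP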)
Procedure, shortened: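 Pre-activated (IL-1β/TNFα) JNK3 in HepG2 lysates phosphorylates biotin-GST-cJun(1-79), 10 uM ATP; anti-phospho-cJun(Ser73) AlphaScreen read at room temperature, pH 7.6 Tris buffer. Compounds pre-incubated 15 min as titrations.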

W2 = assay: qHTS profiling for inhibitors of Plasmodium falciparum proliferation (AID 504749); also: nearly all actives have a fitted effect of over 60% in size; also: potency is read from the fitted curve at half-maximal effect; settings: P. falciparum in erythrocytes, SYBR Green DNA, 72 h; series mostly up to 28.7 µM
Procedure, shortened: as §1

[3] = biological target: Cytochrome P450 3A4 (Homo sapiens) (UniProt P08684); assay: qHTS Assay for Inhibitors and Substrates of Cytochrome P450 3A4 (AID 884); also: nearly all actives have a fitted effect of over 50% in size
Procedure, shortened: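 20 nM human CYP3A4 with 25 uM Luciferin-PPXE (at KM) in 200 mM KPO4, preincubated 10 min with compound; NADPH regeneration started a 60 min RT reaction. Luciferin detected by luminescence, normalized to 57 uM ketoconazole as full inhibition.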

[4] = Confirmation and Secondary Assay for Modulators of Hemoglobin Beta Chain Splicing at IVS2 654 locus (AID 910);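 also: HeLa cells stably carrying EGFP split by mutant beta-globin IVS2-654 intron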
Procedure, shortened: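 HeLa cells stably expressing EGFP interrupted by β-globin IVS2-654 intron, seeded overnight in Opti-MEM/2% FCS, then treated 2 days at 37 °C. Restored splicing read as total peak GFP intensity per well by laser scanning cytometry (488 nm excitation, 500–520 nm emission); 500 nM antisense PNA as control.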

[5] = Confirmation and Secondary Assay for Modulators of Hemoglobin Beta Chain Splicing at IVS2 705 locus (AID 930);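 also: HeLa cells stably expressing the EGFP-705 splicing reporter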
Procedure, shortened: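 HeLa cells stably carrying EGFP interrupted by mutant beta-globin IVS2-705 intron (CMV-driven) were seeded at 500 cells/well, treated next day with compound for 2 days at 37C; corrected splicing restores EGFP, read as total peak GFP intensity per well.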

Measured: Potency

Ubiquitin carboxyl-terminal hydrolase 1 (Homo sapiens), sequence (O94782 whole entry, looked up): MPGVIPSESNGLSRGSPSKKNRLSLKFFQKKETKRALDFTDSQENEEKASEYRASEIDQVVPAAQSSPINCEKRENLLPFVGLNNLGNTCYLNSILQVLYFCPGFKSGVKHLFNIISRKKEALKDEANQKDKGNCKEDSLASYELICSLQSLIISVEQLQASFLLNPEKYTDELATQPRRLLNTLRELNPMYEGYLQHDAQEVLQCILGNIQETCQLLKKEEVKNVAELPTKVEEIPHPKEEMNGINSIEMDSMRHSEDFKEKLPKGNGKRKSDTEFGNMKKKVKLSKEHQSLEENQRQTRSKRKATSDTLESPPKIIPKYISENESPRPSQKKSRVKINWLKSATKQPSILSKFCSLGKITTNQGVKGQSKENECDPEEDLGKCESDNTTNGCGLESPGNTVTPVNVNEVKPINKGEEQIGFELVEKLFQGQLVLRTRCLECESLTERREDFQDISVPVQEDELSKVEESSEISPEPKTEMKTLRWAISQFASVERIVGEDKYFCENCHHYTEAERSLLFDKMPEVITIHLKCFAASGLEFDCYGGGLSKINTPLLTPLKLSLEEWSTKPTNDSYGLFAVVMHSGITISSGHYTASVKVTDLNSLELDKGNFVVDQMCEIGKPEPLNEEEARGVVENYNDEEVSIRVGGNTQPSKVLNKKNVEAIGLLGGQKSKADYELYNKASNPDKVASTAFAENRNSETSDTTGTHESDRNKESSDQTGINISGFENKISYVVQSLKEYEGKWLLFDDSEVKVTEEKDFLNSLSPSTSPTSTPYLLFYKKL
Cytochrome P450 3A4 (Homo sapiens), sequence (P08684 whole entry, looked up): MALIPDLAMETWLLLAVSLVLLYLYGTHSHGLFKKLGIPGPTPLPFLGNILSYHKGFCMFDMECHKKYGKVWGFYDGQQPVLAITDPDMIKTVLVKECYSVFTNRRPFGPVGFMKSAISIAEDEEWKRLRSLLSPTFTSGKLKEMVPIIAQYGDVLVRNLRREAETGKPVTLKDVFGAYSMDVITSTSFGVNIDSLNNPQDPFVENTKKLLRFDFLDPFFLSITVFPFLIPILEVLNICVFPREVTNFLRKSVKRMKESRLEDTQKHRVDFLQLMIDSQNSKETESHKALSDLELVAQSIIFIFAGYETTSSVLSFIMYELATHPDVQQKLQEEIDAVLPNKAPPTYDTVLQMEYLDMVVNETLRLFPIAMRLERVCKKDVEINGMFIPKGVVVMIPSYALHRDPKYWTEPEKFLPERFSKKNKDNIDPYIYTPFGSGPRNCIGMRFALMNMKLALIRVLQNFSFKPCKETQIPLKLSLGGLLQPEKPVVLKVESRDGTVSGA

CC(=O)O[C@]1(C(C)=O)CCC2C3CCC4=CC(=O)CCC4(C)C3(F)C(O)CC21C (some centres undefined)
inactive: [1] | ATS189 | ATS95 | C2A | CP191 | CP250 | P93_24 | P94_40 | TAB165

Clc1ccc(CS[C@@H](Cn2ccnc2)c2ccc(Cl)cc2Cl)cc1
inactive: [2]
active: ATS189 3.16 µM | ATS95 3.55 µM | CP191 3.55 µM | P93_24 1.26 µM | P94_40 3.55 µM | TAB165 0.708 µM | W2 1.02 µM

C[C@]12CC[C@@H]3c4ccc(O)cc4CC[C@H]3[C@@H]1CCC2OC(=O)CCC1CCCC1 (some centres undefined)
inactive: ATS189 | ATS95 | C2A | CP191 | CP250 | P94_40 | TAB165

C#C[C@@]1(O)CC[C@@H]2[C@H]3CCC4=C/C(=N\O)CC[C@H]4[C@@H]3CC[C@]21CC
inactive: [1] | ATS189 | ATS95 | C2A | CP191 | CP250 | P93_24 | P94_40 | TAB165

CC(C)CCCC(C)C1CC(=O)C2=C3CCC4CC(O)CCC4(C)C3CCC21C (centres undefined)
active: W2 7.57 µM
inactive: ATS189 | ATS95 | C2A | CP191 | CP250 | P93_24 | P94_40 | TAB165

C[C@@H]1CC2C3CCC4=CC(=O)C=C[C@]4(C)[C@@]3(F)[C@@H](O)C[C@]2(C)[C@@]1(O)C(=O)COC(=O)c1cccc(S(=O)(=O)O)c1 (some centres undefined)
inactive: [1] | ATS189 | ATS95 | C2A | CP191 | CP250 | P93_24 | P94_40 | TAB165 | W2

C[C@]12C=CC(=O)N[C@@H]1CC[C@@H]1C2CC[C@]2(C)C(C(=O)Nc3cc(C(F)(F)F)ccc3C(F)(F)F)CC[C@@H]12 (some centres undefined)
inactive: ATS189 | C2A | CP191 | CP250 | P93_24 | P94_40
active: W2 1.51 µM

CC(=O)CC(c1ccccc1)C1C(=O)Oc2ccccc2C1=O (centres undefined)
inactive: [1] | ATS189 | C2A | CP191 | CP250 | P93_24 | P94_40 | TAB165 | W2

CCC1OC(=O)C[C@H](O)C(C)[C@@H](O[C@@H]2OC(C)C(O)C(N(C)C)C2O)C(CCN2CC(C)CC(C)C2)CC(C)C(=O)/C=C/C(C)=C\[C@@H]1COC1OC(C)C(O)C(OC)C1OC (some centres undefined)
inactive: [3] | [4] | [5] | [1]
active: C2A 10 µM | CP191 6.31 µM | W2 1.07 µM

O=C1Oc2ccccc2C(=O)C1C(CC(O)c1ccc(-c2ccc(Br)cc2)cc1)c1ccccc1 (centres undefined)
active: [1] 50.1 µM
inactive: ATS95 | CP191 | P94_40 | TAB165

Cc1cnc(NC(=O)C2C(=O)c3ccccc3S(=O)(=O)N2C)s1 (centres undefined)
inactive: ATS189 | ATS95 | C2A | CP191 | CP250 | P93_24 | P94_40 | W2

CC1OC(OC2C(O)CC(OC3C(O)CC(OC4CCC5(C)C(CCC6C5CCC5(C)C(C7=CC(=O)OC7)CCC65O)C4)OC3C)OC2C)CC(O)C1O (centres undefined)
inactive: [1] | ATS189 | C2A | CP191 | CP250 | P93_24 | P94_40 | TAB165

CC1CCC(O)C/C1=C\C=C1/CCCC2(C)C1CCC2C(C)/C=C/C(C)C(C)C (centres undefined)
inactive: ATS189 | ATS95 | C2A | CP191 | CP250 | TAB165

C[N+]12CCCC[C@@H]1CCC(=C(c1cccs1)c1cccs1)C2 (some centres undefined)
inactive: [1]
active: CP191 8.91 µM | P93_24 7.94 µM | P94_40 7.94 µM | TAB165 12.6 µM | W2 13.5 µM

CC1=C(C/C=C(\C)CCCC(C)CCCC(C)CCCC(C)C)C(=O)c2ccccc2C1=O (centres undefined)
active: P94_40 4.47 µM | W2 4.78 µM
inactive: C2A | CP250

COc1cc(/C=C2\CCC/C(=C\c3ccc(O)c(OC)c3)C2=O)ccc1O
active: ATS95 10 µM | CP191 10 µM | CP250 10 µM | P93_24 12.6 µM | P94_40 12.6 µM | TAB165 12.6 µM | W2 9.53 µM
